# Laboratory results taken from the supplement of paper PMC12350171.
# Counter-ions that a name gives are not always drawn. Values without a mark were called inactive.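 How the source made its calls: active = AUC significantly below DMSO controls by Student t-fit with adjusted P under 0.01; inactive = not significantly reduced.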
# System: Haemophilus parainfluenzae
# Experiment: growth AUC normalised to DMSO control (fraction of control); higher = less growth inhibition, active = hit call of the paper
# Conditions: 20 µM
# Procedure, shortened: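 For the AUC endpoint, growth curves were integrated by the trapezoidal rule up to the exponential-to-stationary transition and normalised to DMSO controls on the same plate. The curves came from OD578 readings taken hourly for 24 h, in three biological replicates. Pathogens had been passaged anaerobically twice and inoculated at an OD578 of 0.01 into pre-reduced mGAM plates carrying 20 μM compound and 1% DMSO, sealed with breathable membranes. Medium for Haemophilus parainfluenzae also contained hemin and NAD.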
row,SMILES,growth AUC normalised to DMSO control
1,Nc1nc(=O)c2c([nH]1)NC[C@@H](CNc1ccc(C(=O)N[C@@H](CCC(=O)O)C(=O)O)cc1)N2C=O [Folinic acid calcium salt],1
2,CC(=O)O[C@H]1C(=O)[C@@]2(C)[C@H]([C@H](OC(=O)c3ccccc3)[C@]3(O)C[C@H](OC(=O)[C@H](O)[C@@H](NC(=O)c4ccccc4)c4ccccc4)C(C)=C1C3(C)C)[C@]1(OC(C)=O)CO[C@@H]1C[C@@H]2O [Paclitaxel],1.08
3,CCC[C@H](N[C@@H](C)C(=O)N1[C@H](C(=O)O)C[C@@H]2CCCC[C@@H]21)C(=O)OCC [Perindopril],1.01
4,CCN(CC)CC#CCOC(=O)C(O)(c1ccccc1)C1CCCCC1 (centres undefined) [Oxybutynin chloride],0.952
5,CC(N)CCCC(C)(C)O (centres undefined) [Heptaminol hydrochloride],1.02
6,CSc1ccc2c(c1)N(CCC1CCCCN1C)c1ccccc1S2 (centres undefined) [Thioridazine hydrochloride],0.72 (active)
7,N[C@@H]1CONC1=O [D-cycloserine],1.04
8,NS(=O)(=O)c1cc2c(cc1C(F)(F)F)NCNS2(=O)=O [Hydroflumethiazide],0.991
9,C[C@@H]1CCC[C@H](C)N1NC(=O)c1ccc(Cl)c(S(N)(=O)=O)c1 [Clopamide],0.984
10,OC(CCN1CCCCC1)(c1ccccc1)C1CC2C=CC1C2 (centres undefined) [Biperiden hydrochloride],0.95
11,Nc1nc(F)nc2c1ncn2[C@@H]1O[C@H](CO)[C@@H](O)[C@@H]1O [Fludarabine],1.01
12,CC(=O)OC[C@H]1O[C@@H]([S-])[C@H](OC(C)=O)[C@@H](OC(C)=O)[C@@H]1OC(C)=O.CCP(CC)CC.[Au+] [Auranofin],0.189 (active)
13,O=C1NCCN1c1ncc([N+](=O)[O-])s1 [Niridazole],0.392 (active)
14,CC(C)(C)NC[C@H](O)COc1nsnc1N1CCOCC1 [Timolol maleate salt],1.02
15,NC[C@H]1O[C@H](O[C@H]2[C@H](O)[C@@H](O[C@H]3O[C@H](CO)[C@@H](O)[C@H](N)[C@H]3O)[C@H](N)C[C@@H]2N)[C@H](N)C[C@@H]1O [Tobramycin],0.0457 (active)
16,CC(=C(CCO)SSCC1CCCO1)N(C=O)Cc1cnc(C)nc1N (stereo in doubt) [Fursultiamine hydrochloride],0.986
17,CC(=O)O[C@]1(C(C)=O)CC[C@H]2[C@@H]3C=C(Cl)C4=CC(=O)[C@@H]5C[C@@H]5[C@]4(C)[C@H]3CC[C@@]21C [Cyproterone acetate],1.01
18,CC/C(=C(\c1ccccc1)c1ccc(OCCN(C)C)cc1)c1ccccc1 [Tamoxifen citrate],0.997
19,Cc1ccc(/C(=C\CN2CCCC2)c2ccccn2)cc1 [Triprolidine hydrochloride],0.961
20,CC1(C)O[C@@H]2C[C@H]3[C@@H]4CCC5=CC(=O)CC[C@]5(C)[C@@]4(F)[C@@H](O)C[C@]3(C)[C@]2(C(=O)CCl)O1 [Halcinonide],1

row,SMILES,growth AUC normalised to DMSO control
1,CCCCC1C(=O)N(c2ccccc2)N(c2ccccc2)C1=O [Phenylbutazone],1.02
2,CC1(C)NC(=O)N(c2ccc([N+](=O)[O-])c(C(F)(F)F)c2)C1=O [Nilutamide],0.977
3,Cc1ccccc1N1C(=O)c2cc(S(N)(=O)=O)c(Cl)cc2NC1C (centres undefined) [Metolazone],0.966
4,O=C(O)COC(=O)Cc1ccccc1Nc1c(Cl)cccc1Cl [Aceclofenac],1.01
5,CCc1c2c(nc3ccc(OC(=O)N4CCC(N5CCCCC5)CC4)cc13)-c1cc3c(c(=O)n1C2)COC(=O)[C@]3(O)CC [Irinotecan hydrochloride trihydrate],1
6,O=C(CCCCC(=O)Nc1c(I)cc(I)c(C(=O)O)c1I)Nc1c(I)cc(I)c(C(=O)O)c1I [Iodipamide],1.01
7,OC(Cn1cncn1)(Cn1cncn1)c1ccc(F)cc1F [Fluconazole],1.07
8,CC#C[C@]1(O)CC[C@H]2[C@@H]3CCC4=CC(=O)CCC4=C3[C@@H](c3ccc(N(C)C)cc3)C[C@@]21C [Mifepristone],0.994
9,O=C(NCC1CCCCN1)c1cc(OCC(F)(F)F)ccc1OCC(F)(F)F (centres undefined) [Flecainide acetate],0.99
10,Nc1ccc(C(=O)O)c(O)c1 [Aminosalicylic acid],1.09
11,CCN(CC)CCOCCOC(=O)C1(c2ccccc2)CCCC1 [Carbetapentane citrate],1
12,C[C@H](N)[C@H](O)c1cccc(O)c1 [Metaraminol bitartrate],0.968
13,CCN(CC)CC(=O)Nc1c(C)cccc1C [Lidocaine hydrochloride],1.02
14,"N[C@H]1CONC1=O [(S,-) Cycloserine]",0.989
15,CC[C@@H](CO)NCCN[C@@H](CC)CO [Ethambutol dihydrochloride],0.809
16,CC(=O)[C@H]1CC[C@H]2[C@@H]3CC=C4C[C@@H](O)CC[C@]4(C)[C@H]3CC[C@]12C [Pregnenolone],1.01
17,C[C@H](CS)C(=O)N1CCC[C@H]1C(=O)O [Captopril],1.05
18,c1cnc(N2CCN(Cc3ccc4c(c3)OCO4)CC2)nc1 [Piribedil],1.02
19,CN1CCN2c3ccccc3Cc3ccccc3C2C1 (centres undefined) [Mianserine hydrochloride],0.903
